From PubChem BioAssay AID624331 (National Center for Advancing Translational Sciences (NCATS), 2012)
Results filed as inconclusive are left out. A call without a number means that no potency is given here. Activity calls are given as the source filed them. The call rests on the fitted dose curve; in most records, active means well fitted activation curve with a large enough effect; inconclusive means small, poorly fitted or top-dose-only effect; inactive means no such curve, though single readings can be large or run the other way.

experiment: qHTS assay for re-activators of p53 using a Luc reporter: Hit Validation with no p53 Expressed; conditions: p53-null cells, luciferase reporter counter-screen; series mostly up to 46.1 µM
Outline: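 Counter-screen of primary hits in a cell line not transfected with p53, in Opti-MEM with 10% FBS; compounds at several concentrations (10 mM stock, 1:5; top 46.1 µM in well), 24 h at 37 deg C, 5% CO2. Luminescence read after 10 min with Amplite reagent.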
Potency means the concentration at half of the fitted maximal effect.

Question: For `O=C(CSc1nc2ccccc2c(=O)[nH]1)c1ccc(O)c(O)c1`, which Potency is on record?
Answer: The Potency was “inactive”.

Question: For `O=C(NCCN1CCCCC1)Nc1cccc(C(F)(F)F)c1`, which Potency is on record?
Answer: Its Potency is “inactive”.

Question: Which Potency does the source give for `COc1ccc(NC(=O)CN(C)CC(=O)Nc2ccccc2SC)cc1` here?
Answer: The Potency was “inactive”.

Question: For `Cc1noc(C)c1COc1ccc(C(=O)NCCOc2ccccc2)cc1`, which Potency is on record?
Answer: The Potency was “inactive”.

Question: With `O=C(CCCN1C(=O)/C(=C/c2ccco2)SC1=S)Nc1ccccc1` as the compound, how does the Potency read?
Answer: Its Potency is “inactive”.

Question: Which Potency does the source give for `Cc1ccc(-c2nnc(N(C)C(=O)C3CCCO3)s2)cn1` (centres undefined) here?
Answer: The Potency was “inactive”.

Question: With `Cc1ccc(C(=O)CC(Nc2ccc(F)cc2)c2ccccc2)cc1` (centres undefined) as the compound, how does the Potency read?
Answer: The Potency was “inactive”.

Question: With `CCOc1ccc(NC(=O)/C=C/c2ccccc2)c([N+](=O)[O-])c1` as the compound, how does the Potency read?
Answer: Its Potency is “inactive”.

Question: With `O=C(CSc1nnc(-c2ccc(O)cc2)o1)Nc1ccc2c(c1)OCCO2` as the compound, how does the Potency read?
Answer: Its Potency is “inactive”.

Question: Which Potency does the source give for `Cc1ccccc1Nc1nc(N)nc(COC(=O)c2ccco2)n1` here?
Answer: Its Potency is “inactive”.

Question: For `Cc1csc(SCC(=O)Nc2ccc(C)c(F)c2)n1`, which Potency is on record?
Answer: Its Potency is “inactive”.

Question: Which Potency does the source give for `CC(C)(C)c1ccc(/C=N/Nc2ccc(C(=O)O)cc2)cc1` here?
Answer: The Potency was “inactive”.

Question: For `C=CCn1c(C)cc(C(=O)COC(=O)c2ccc(N)c([N+](=O)[O-])c2)c1C`, which Potency is on record?
Answer: The Potency was “inactive”.

Question: With `CC1(C)Oc2ccc(NC(=O)C3COc4ccccc4O3)cc2O1` (centres undefined) as the compound, how does the Potency read?
Answer: Its Potency is “inactive”.

Question: With `CC(C)CCn1cnc2c(sc3nc4c(cc32)CSC(C)(C)C4)c1=O` as the compound, how does the Potency read?
Answer: Its Potency is “inactive”.

Question: With `Cc1cc2nc(-c3ccc(SCC(=O)Nc4ccc(S(=O)(=O)NC5CC5)cc4)nc3)[nH]c2cc1C` as the compound, how does the Potency read?
Answer: The Potency was “inactive”.

Question: For `O=C(COC(=O)c1ccc(-c2nnc(-c3ccccc3)o2)cc1)c1ccccc1`, which Potency is on record?
Answer: The Potency was 146 nM (active).

Question: With `Cc1ccc2cc(C#N)c(NCc3ccco3)nc2c1` as the compound, how does the Potency read?
Answer: The Potency was “inactive”.

Question: With `CCCCOC(=O)c1ccc(NC(=O)CSc2nncn2C)cc1` as the compound, how does the Potency read?
Answer: The Potency was “inactive”.

Question: With `O=C(Nc1ccc(F)cc1F)c1cc2nc3c(c(C(F)(F)F)n2n1)CCCC3` as the compound, how does the Potency read?
Answer: The Potency was 5800 nM (active).

Question: For `Cc1ncsc1C(=O)Nc1nc2c(s1)CCCC2`, which Potency is on record?
Answer: Its Potency is “inactive”.

Question: Which Potency does the source give for `Cn1c(Cc2cccs2)nnc1SCc1nc2ccccc2[nH]1` here?
Answer: Its Potency is “inactive”.

Question: Which Potency does the source give for `COc1ccc(-c2coc3cc(O[C@@H]4O[C@H](CO)[C@@H](O)[C@H](O)[C@H]4O)ccc3c2=O)cc1` here?
Answer: The Potency was “inactive”.

Question: Which Potency does the source give for `O=C(OCC(=O)N1CCc2ccccc21)c1ccccc1[N+](=O)[O-]` here?
Answer: The Potency was “inactive”.

Question: For `Cc1ccc(/C=C2\SC(=S)N(CCCC(=O)Nc3nccs3)C2=O)cc1`, which Potency is on record?
Answer: The Potency was “inactive”.

Question: With `Cn1ncc([N+](=O)[O-])c1C(=O)Nc1ccc(C2CCCCC2)cc1` as the compound, how does the Potency read?
Answer: The Potency was “inactive”.

Question: Which Potency does the source give for `Cc1cccc(NC(=O)c2oc3c(c2C)C(=O)CC(C)(C)C3)n1` here?
Answer: Its Potency is “inactive”.

Question: Which Potency does the source give for `O=C(CSc1nnc(-c2ccc3c(c2)OCCO3)o1)N1CCCC1` here?
Answer: Its Potency is “inactive”.

Question: With `COc1ccc(NC(=O)/C(Cl)=C(/Cl)S(=O)(=O)Cc2ccc(C)cc2)cn1` as the compound, how does the Potency read?
Answer: The Potency was “inactive”.

Question: Which Potency does the source give for `Cc1ccc(NC(=O)NC(=O)CN2CCC(C(N)=O)CC2)c(C)c1` here?
Answer: Its Potency is “inactive”.

Question: With `COc1ccccc1C(=O)CSc1nccn1C` as the compound, how does the Potency read?
Answer: Its Potency is “inactive”.

Question: For `CCc1ccc(OCC(=O)NC(NC(=S)Nc2ccccc2C)C(Cl)(Cl)Cl)cc1` (centres undefined), which Potency is on record?
Answer: Its Potency is “inactive”.

Question: For `CC(C)/C=C1\CC/C(=C\c2ccc(N(C)C)cc2)C1=O`, which Potency is on record?
Answer: The Potency was “inactive”.

Question: Which Potency does the source give for `Cc1c(C(=O)N(C)c2ccccc2Cl)cnn1-c1ccccc1` here?
Answer: Its Potency is “inactive”.

Question: With `Cc1ccc(-c2cc(-c3ccccc3Cl)[nH]n2)c(O)c1` as the compound, how does the Potency read?
Answer: The Potency was “inactive”.

Question: For `CCCCn1c(/C=N/Nc2nc3ccccc3[nH]2)nc2ccccc21`, which Potency is on record?
Answer: Its Potency is “inactive”.

Question: With `O=c1c2ccccc2oc2ccc(-c3ccc4cc[nH]c4c3)cc12` as the compound, how does the Potency read?
Answer: Its Potency is “inactive”.

Question: Which Potency does the source give for `O=[N+]([O-])c1ccc(Cl)cc1Sc1nc2ccccc2o1` here?
Answer: Its Potency is “inactive”.

Question: For `Brc1c(CSc2nc3ccccc3s2)nc2ncccn12`, which Potency is on record?
Answer: Its Potency is “inactive”.
